Consider 103 compounds from ChEMBL document CHEMBL4513216, “Probing the Open Global Health Chemical Diversity Library for Multistage-Active Starting Points for Next-Generation Antimalarials” (ACS Infect Dis, 2020).

The structures appear in SMILES notation. The campaign covered roughly 68,000 compounds. About 2,700 (4%) showed an effect of 50% or more. What follows is part of a selection rich in strong results, with near analogues and random picks from the rest.

In this assay the test system is Plasmodium berghei. As to the kind of experiment: Screen against P. berghei liver stage (PbLuc), transformed with Luciferase, at 2uM. In kind it is functional, HepG2. The note with it: tested at 2 uM.
As to `CCS(=O)(=O)N1CCC(c2cc3n(n2)[C@@H](C(F)(F)F)C[C@@H](C)N3)CC1`, the INHIBITION stood at -22.38%.

For the compound `C[C@@H]1C[C@@H]2CCN(Cc3ccccn3)C[C@H]2O1`, the INHIBITION is reported as 2.98%. As for `CCCc1cc(C(=O)N[C@@H]2CC[C@@H](N3CCOCC3)[C@@H]2O)no1`, the INHIBITION was 4.06%. In the case of `COCCN1C[C@@H](C(=O)O)[C@H](c2ccccc2C)C1` it was 42.2%.

In the case of `Cc1nnc([C@]23COC[C@H]2CN(Cc2cccs2)C3)o1`, the INHIBITION is given as 27.73%.

As to `CN(Cc1nnc(-c2ccco2)o1)C(C(N)=O)c1cccc(F)c1` (stereo not drawn), the INHIBITION is 5.64%. On to `CC1(C)CC(n2cc3nc(N4CCCC4)[nH]cc-3c2=O)CC(C)(C)N1`, for which the INHIBITION is reported as 6.2%. Take `CCN1CC2(CCN(CC3COCCO3)CC2)OC1=O` (stereo not drawn): the INHIBITION came to 65.1%. For the compound `N[C@@H]1CCN(Cc2ccccc2CS(=O)(=O)c2ccccc2)C[C@H]1O`, the INHIBITION came out at 83.98%.

On to `O=C(NC[C@]1(O)CCN(Cc2ccsc2)C[C@H]1O)c1c[nH]cn1`, for which the INHIBITION came to 69.45%. In the case of `COC[C@@H]1CCC[C@]12CN(CCc1ccccc1)CCO2` it was -20.67%.

Consider `CCC(O)CN1CCN(C(=O)c2cccc3c2OCC(=O)N3)CC1` (stereo not drawn), for which the INHIBITION is given as -29.24%. The figure for `CC(C)(C)c1cn(C2CCN(C(=O)c3cnccn3)CC2)nn1` is 50.4%; for `Cc1ccc(CNC2CCCc3c2cnn3C)s1` (stereo not drawn) it is 28.51%. As to `CCc1nsc(NC2CCCn3nc(COC)nc32)n1` (stereo not drawn), the INHIBITION is -11.71%. Take `O=C(Nc1ccc(-c2ccccc2)cc1)N1C[C@@H]2CNC[C@]2(C(=O)O)C1`: the INHIBITION was 51.42%. On to `O=C(NCCCOCC1CC1)Nc1cccnc1N1CCOCC1`, for which the INHIBITION is reported as 61.57%.

For the compound `Cc1cccc(CN2CCc3onc(CO)c3C2)n1`, the INHIBITION is on record as 52.12%. The figure for `Cc1ccc(C(=O)N2CCC3(CCCCC3)C2)c(=O)[nH]1` is -8.54%; for `CC(C)(C)CC(=O)N1CC[C@@H]2[C@H](CC1)N(S(C)(=O)=O)CCS2(=O)=O` it is -16.93%. On to `CC(C)(C)CN1CCC(c2nnc(Cn3ccnc3)n2C2CC2)CC1`, for which the INHIBITION came to -13.72%. For the compound `Cn1nc2c(cc1=O)CN(Cc1coc(-c3ccc(F)cc3)n1)CC2`, the INHIBITION turned out to be -21.39%.

`CNC(=O)CN1CCOCC2(C1)CN(C(=O)CC(C)C)CCO2` (stereo not drawn): the INHIBITION is -1.18%.

Turning to `Cc1nc(CNC(=O)C(C)Oc2ccccc2F)no1` (stereo not drawn), the INHIBITION is on record as -8.04%. In the case of `CCc1cnc(CN(C(C)=O)C2CCN(CCc3ccccc3)C2)o1` (stereo not drawn) it was 51.94%; in that of `CC1=C(C(=O)NCCc2n[nH]c3c2CCCC3)C(C)NC(=O)N1` (stereo not drawn), -18.23%. For `CCCNc1ncc(CN2CCN(C)C(=O)C2C)cn1` (stereo not drawn), the INHIBITION is on record as -29.46%. Turning to `Cc1nnc(N2CCCC(CS(N)(=O)=O)C2)c(C#N)c1C` (stereo not drawn), the INHIBITION stood at 57.79%. As to `CN(CCc1cccc2ccccc12)Cc1nc(N)nc(N(C)C)n1`, the INHIBITION is -3.1%. For `CCOC(=O)C1CCN(C(=O)Cn2ccc3cc(Br)ccc32)CC1`, the INHIBITION is 21.14%. With `COc1cccc(CN2CCCC(c3nn(C)c4nccnc34)C2)c1` (stereo not drawn), the INHIBITION came to 22.81%. As to `COc1ccc(F)cc1CN1CCCC(c2cc(C(N)=O)[nH]n2)C1` (stereo not drawn), the INHIBITION is listed as 30.91%. The figure for `CN1CCc2c(C#N)c(NCCCO)n3cnnc3c2C1` is -9.74%; for `COC(=O)CN1CCC(C(=O)c2cc(F)ccc2F)CC1` it is 35.23%; for `Cc1nc(CNC(C)c2cccc(N3CCCC3=O)c2)cs1` (stereo not drawn) it is 65.57%. The figure for `CC(C)c1nn(C)c(N(C)C)c1CNCc1cccc(CN(C)C)c1` is -36.7%; for `COc1cc(N2CCC3(CCCN(C(=O)c4cnccn4)C3)C2)ncn1` (stereo not drawn) it is -42.01%; for `CC(=O)N1CCC2(CCCN(S(=O)(=O)c3ccccc3)C2)C1` (stereo not drawn) it is 52.36%.

On to `CNc1cncc(C2CCCN2c2cc(C)ncn2)n1` (stereo not drawn), for which the INHIBITION is recorded as 5.15%. As to `CCN(CCC(F)(F)F)S(=O)(=O)c1cccc(F)c1C#N`, the INHIBITION is given as -46.3%. The figure for `O=C(O)c1cc(C2=CCCCC2)cc(S(=O)(=O)NCc2ccccn2)c1` is 40.88%. The figure for `CC(=O)Nc1cccc(C(=O)Nc2cnc3n2CCCC3)c1` is 19.61%; for `O=C(Nc1cccc(CNCc2cccnc2)c1)C1CCCC1` it is 14.53%. Regarding `O=C1NCCN1C1CCN(Cc2nc(-c3ccc(F)cc3)no2)CC1`, the INHIBITION turned out to be 21.39%. In the case of `CC(C)n1c(C2CCCN(Cc3ccnn3C)C2)nc2ccccc21` (stereo not drawn) it was 16.87%; in that of `Cn1c(CCNC(=O)Nc2cn[nH]c2)nc2ccc(F)cc21`, 55.36%.

With `CC(C)c1ncc(CN2CCCC(CO)C2)cn1` (stereo not drawn), the INHIBITION came out at 1.42%.

`COCC1c2c(cnn2CC2CC2)CCN1Cc1ccc(OC)cc1` (stereo not drawn): the INHIBITION was -4.92%. In the case of `COC(=O)c1cccn1C1CCN(C(=O)c2cn[nH]c2C)CC1` it was 0.26%; in that of `O=C(Cc1ccc(CO)cc1)N1CCN(c2ccccc2Cl)C(=O)C1`, 47.76%; in that of `CC(C)c1nc(C2CCCN(C(=O)Cn3ccccc3=O)C2)no1` (stereo not drawn), 40.88%. For `O=C(O)c1cnc(N2CCC(c3nccn3CC3CC3)CC2)c(Cl)c1`, the INHIBITION was 60.39%.

For `O=C1CCc2cc(NC(=O)C3CCCN3c3nccs3)ccc2N1` (stereo not drawn), the INHIBITION is reported as -73.41%.

With `Cc1ccc(C(=O)N2CCOCC3(CCN(C4CCOCC4)C3)C2)o1` (stereo not drawn), the INHIBITION is on record as 14.89%.

For the compound `Fc1ccc(CNc2ccccc2Cn2cncn2)cc1`, the INHIBITION was 32.93%. On to `COCC(=O)NC(C)Cc1cccc(Cl)c1` (stereo not drawn), for which the INHIBITION worked out at -20.82%.

In the case of `CCc1n[nH]c(C2CN(C(=O)c3ncoc3CC)CCO2)n1` (stereo not drawn), the INHIBITION is given as -15.34%. In the case of `O=C(NCc1nnc2n1CCC2)N(Cc1ccco1)C1CC1` it was 17.52%; in that of `CCN(CC1CCOC1)C(=O)Nc1ccc(N2CCOCC2)nc1` (stereo not drawn), -25.45%. In the case of `CN1CCN(S(=O)(=O)c2cncc(F)c2)c2ccccc2C1` it was 52.73%; in that of `CCNC(=O)c1cnc(Cc2ccc(F)cc2)s1`, 6.55%; in that of `O=C(c1ccc(NC2CC2)nc1)N1CCC(Nc2cccnn2)CC1`, 22.1%. `O=C(c1ccc(F)cc1Cl)N1CCC(Nc2cccnn2)CC1`: the INHIBITION is reported as 8.37%. `Cc1nc(N2CCN(C(=O)c3ccco3)CC2)c2c(n1)c(C)nn2C`: the INHIBITION was found to be 1.77%. For the compound `CCc1ncc(-c2cn(CCSc3ncn[nH]3)nn2)cn1`, the INHIBITION is on record as -5.87%.

Take `Cc1nc(CN2CCC3(CCN(C(=O)c4ccoc4C)CC3)C2)cs1`: the INHIBITION came to -13.88%. Regarding `CCN(C)C(=O)c1cccc(S(=O)(=O)NCCc2csc(N)n2)c1`, the INHIBITION is 67.22%. The figure for `O=C1CC(c2ccccc2)C2(CCN(Cc3nccs3)CC2)N1` (stereo not drawn) is -4.2%; for `CS(=O)(=O)NC1CCCN(Cc2ccc(OCc3ccccn3)cc2)C1` (stereo not drawn) it is 10.63%; for `COc1ccnc(N(C)Cc2csc(C)n2)n1` it is -21.99%. Consider `CC(C)=CCCC(C)CN1CCC(n2cc(C(=O)NCCO)nn2)CC1` (stereo not drawn), for which the INHIBITION came to 48.93%.

With `Cc1ccccc1CN1CCN(Cc2nccn2C)CC1`, the INHIBITION is 20.28%. With `Cn1ccnc1CN1CCN(CC(O)c2ccc(F)c(F)c2)CC1` (stereo not drawn), the INHIBITION came to 56.67%. Turning to `CC(C)(C)c1nc(CC(=O)Nc2cnccc2O)cs1`, the INHIBITION was -5.75%.

Turning to `c1cncc(O[C@H]2CC[C@H]3[C@H]2OCCN3C2CCCC2)c1`, the INHIBITION is listed as -74.01%. The figure for `Cc1nn(C)c(C)c1NC(=O)CN1CCCC1c1noc(C(C)C)n1` (stereo not drawn) is 12.66%; for `COCC(=O)NCc1cccc(OCCN(C)C2CCOCC2)c1` it is 6.07%.

For `c1c(CN2CCCCC2)nc2n1CCN(CC1CC1)C2`, the INHIBITION was 7.13%. In the case of `Cc1ccsc1CNC1CCCN(Cc2noc(C3CC3)n2)C1` (stereo not drawn) it was 17.59%; in that of `O=C(Cc1cccs1)NCC(=O)Nc1cn[nH]c1`, 28.49%; in that of `COC(=O)c1sccc1S(=O)(=O)NCCC(O)c1ccco1` (stereo not drawn), 4.89%. In the case of `Cc1cc(S(=O)(=O)Nc2cccc(I)c2)sc1C(=O)O`, the INHIBITION is -21.72%. For the compound `O=C(N1CCCCC1)N1CCN(c2ccc(Cl)nn2)C(=O)C1`, the INHIBITION is reported as 34.52%. The figure for `CC(NC(=O)CCn1cccn1)c1ccc(-n2ccnn2)cc1` (stereo not drawn) is -33.92%; for `Cc1nc(CN2CCCC(NCCCc3ccccc3)C2)no1` (stereo not drawn) it is -6.4%. The figure for `CCOc1nnc(CN2CCC(c3nc4ccccc4[nH]3)CC2)s1` is 28.42%; for `CC(=O)N(Cc1ncc(C)o1)C1CCN(CCc2ccncc2)C1` (stereo not drawn) it is -23.45%. As to `CCS(=O)(=O)c1ncc(CN(C)Cc2ccccn2)n1CCOC`, the INHIBITION was -40.94%. For `O=C(NC1CC1)[C@@H]1CCO[C@@H]2CCN(Cc3ccco3)C[C@H]21`, the INHIBITION stood at 46.73%. Take `O=C(CC1CCCC1)NCCNCc1cccc2c1OCCO2`: the INHIBITION is reported as 30.57%. For the compound `COc1nc2c(cc1C(=O)N1C[C@@H](N)C[C@H]1C(=O)NC(C)C)CCC2`, the INHIBITION is on record as 63.17%. In the case of `CN(C(=O)c1ccon1)[C@@H]1CCC[C@@H](Oc2ccccc2)[C@@H]1O` it was 44.9%; in that of `CC(C)(NCC(=O)NCC1CC1)c1ccc2c(c1)OCCO2`, -51.94%; in that of `O=C(Nc1cccnc1)c1ccc(-n2cncn2)nn1`, -7.69%. As for `Cc1nn(-c2ccccc2)cc1C(=O)N1CCCC(n2cccn2)C1` (stereo not drawn), the INHIBITION is 11.1%. `O=C(C1CC=CC1)N1C[C@@H]2CN(Cc3ccsc3)CCO[C@@H]2C1`: the INHIBITION was determined as -10.92%. As for `CC(C)[C@@H]1CN(C(=O)NCc2ccco2)C[C@H]1N(C)C`, the INHIBITION worked out at 52.08%. The figure for `Cc1noc(C)c1-c1cc(C2CCNCC2)ccn1` is -18.04%; for `COCCN(Cc1ccncc1)C(=O)C1COc2ccccc2C1` (stereo not drawn) it is 33.9%; for `Cc1cccc(C(=O)N2CCCC(c3noc(C)n3)C2)n1` (stereo not drawn) it is -11.71%. The figure for `CC(C)Cc1nc(CN2CCOC(Cn3cncn3)C2)no1` (stereo not drawn) is 40.17%. In the case of `CC1(C)CN(C(=O)c2ncc(F)cc2F)CCC1(O)CN1CCOCC1` (stereo not drawn) it was 31.97%; in that of `CN(C)C(=O)CN1CCn2cc(Cn3cccn3)nc2C1`, 14.47%.
